Screening data (PubChem)
Sampled rows, rich in hits. Any-hit rate of the full collection: about 1.6%.
KCNQ2 inh = inhibitors of rat KCNQ2 potassium channel; O88943; CHO-K1 KCNQ2, FluxOR thallium flux, 20 min; stronger effect = lower value; B-score at 10 µM; 1.1% of 310,000 active;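 active means fluorescence ratio B-score at most minus 3 library SDs, with starting brightness B-score within 2 library SDs, cut at about -5.5 in these data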
Target sequence (O88943 whole entry, looked up): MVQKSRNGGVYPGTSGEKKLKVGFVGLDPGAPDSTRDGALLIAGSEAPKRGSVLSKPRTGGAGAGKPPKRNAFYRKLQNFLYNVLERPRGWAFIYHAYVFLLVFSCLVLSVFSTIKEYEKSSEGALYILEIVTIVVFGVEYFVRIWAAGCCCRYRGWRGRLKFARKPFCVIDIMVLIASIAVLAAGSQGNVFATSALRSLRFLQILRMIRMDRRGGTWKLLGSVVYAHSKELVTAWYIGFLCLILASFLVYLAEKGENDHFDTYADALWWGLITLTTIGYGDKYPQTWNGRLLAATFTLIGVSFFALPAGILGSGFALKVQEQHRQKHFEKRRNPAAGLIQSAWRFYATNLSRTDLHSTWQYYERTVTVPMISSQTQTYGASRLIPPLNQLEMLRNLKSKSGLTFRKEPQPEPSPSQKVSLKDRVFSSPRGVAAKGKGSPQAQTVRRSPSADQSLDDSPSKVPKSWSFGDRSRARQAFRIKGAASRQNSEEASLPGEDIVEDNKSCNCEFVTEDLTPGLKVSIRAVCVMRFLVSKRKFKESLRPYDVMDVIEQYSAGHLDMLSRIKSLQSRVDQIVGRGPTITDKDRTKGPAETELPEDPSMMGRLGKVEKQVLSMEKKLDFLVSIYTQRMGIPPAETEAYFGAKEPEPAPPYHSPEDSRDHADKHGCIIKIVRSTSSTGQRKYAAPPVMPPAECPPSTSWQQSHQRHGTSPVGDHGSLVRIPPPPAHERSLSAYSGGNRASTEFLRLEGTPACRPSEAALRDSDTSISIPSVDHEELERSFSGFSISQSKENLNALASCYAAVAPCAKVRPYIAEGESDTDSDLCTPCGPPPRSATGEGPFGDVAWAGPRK
KCNQ2 pot = KCNQ2 (rat) channel potentiation | B-score at 10 µM | O88943 | 0.54% of 310,000 active | AID 2239 | CHO-K1 KCNQ2, FluxOR thallium flux fluorescence; stronger effect = higher value;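 active means fluorescence ratio B-score at least 3 SD of library B-scores, with initial fluorescence B-score within 3 of them, cut at about 5.3 in these data; same plate scores as AID 2156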;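 further: B-score of peak minus minimum over baseline fluorescence ratio after K+ and Tl+ stimulus; positive B-score means potentiation of KCNQ2 with more thallium influx and brighter signal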
KCNQ2 inh conf = rat KCNQ2 channel inhibition, confirmatory screen. shares compounds with KCNQ2 inh. AID 493025. activity change, negative = inhibition, % at 10 µM. 57% of 1,000 active. KCNQ2-expressing cells, thallium flux; stronger effect = lower value
KCNQ1 spec = human KCNQ1 activity in KCNQ2 inhibitor specificity screen; shares compounds with KCNQ2 inh; KCNQ1-expressing cells, FluxOR thallium flux fluorescence; stronger effect = lower value; activity change, negative = inhibition, % at 10 µM; 15% of 1,000 active;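 active means activity change at least 3 SD of negative controls below their mean in both duplicate wells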;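 further: CHO cells stably transfected with KCNQ1 and depolarized by potassium stimulus; peak minus minimum fluorescence over baseline after thallium addition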
CHO parental ctr = counter-screen for KCNQ2 inhibitors: effect in parental CHO cells. shares compounds with KCNQ2 inh. thallium flux counter-screen; stronger effect = lower value. activity change, % at 10 µM. 14% of 1,000 active. AID 493029
KCNQ2 patch conf = blocks rat KCNQ2 current in automated patch clamp; shares compounds with KCNQ2 inh; KCNQ2-expressing cells; calls only at 10 µM; 49% of 550 active
Large screens that a line does not name were inactive (follow-up assays come after a bar, where shown). Unless noted, how the calls were made is not given here.

O=C(NCCc1ccc(Cl)cc1)c1cc(S(=O)(=O)N2CCCCC2)c[nH]1	none
Cc1ccc([N+](=O)[O-])cc1NC(=O)c1ccc(CSc2ccccc2)cc1	none
COc1cccc(CSc2nc3sc(C)c(C)c3c(=O)n2Cc2ccco2)c1	KCNQ2 inh -8.81 | KCNQ2 inh conf -28.0% | KCNQ1 spec inactive | CHO parental ctr inactive | KCNQ2 patch conf inactive
O=C(NC12CC3CC(CC(C3)C1)C2)N(Cc1ccccc1)Cc1ccncc1	KCNQ2 inh -10.9 | KCNQ2 inh conf -34.0% | KCNQ1 spec inactive | CHO parental ctr inactive | KCNQ2 patch conf active
COc1ccccc1C(=O)NNC(=O)c1ccc(F)cc1	none (no result: KCNQ2 pot)
O=C(c1ccccc1NS(=O)(=O)c1cccc2cccnc12)N1CCOCC1	none
COc1cc(/C=N/N=C(N)N)ccc1OCc1ccccc1Cl	KCNQ2 inh -10 | KCNQ2 inh conf -26% | KCNQ1 spec inactive | CHO parental ctr inactive | KCNQ2 patch conf inactive
Cc1ccc(-c2nc(C(=O)NCC3CCCO3)cc3c2[nH]c2ccccc23)cc1 (stereo not given)	KCNQ2 inh -11.5 | KCNQ2 inh conf -28.5% | KCNQ1 spec inactive | CHO parental ctr inactive | KCNQ2 patch conf inactive
COC(=O)C(Cc1ccccc1)NCC(=O)Nc1cccc(Cl)c1C (stereo not given)	KCNQ2 inh -8.2 | KCNQ2 inh conf -36% | KCNQ1 spec inactive | CHO parental ctr inactive | KCNQ2 patch conf active
CCc1c(C)sc2nc3c(C(=O)N4CCOCC4)cc(C(=O)c4cc(F)ccc4O)cn3c(=O)c12	KCNQ2 inh -8.48 | KCNQ2 inh conf -24.5% | KCNQ1 spec inactive | CHO parental ctr inactive | KCNQ2 patch conf active
O=C(COC(=O)C1(c2ccc(F)cc2)CCCC1)NCc1ccco1	none (no result: KCNQ2 pot)
O=C1C(=O)N(c2ccccn2)C(c2cccc([N+](=O)[O-])c2)/C1=C(/O)c1ccc(Br)cc1 (stereo not given)	none
Cc1ccccc1NC(=O)c1c2c(nc3ccccc13)CCC2	KCNQ2 inh -6.9 | KCNQ2 inh conf inactive | KCNQ1 spec inactive | CHO parental ctr inactive
Cc1ccc(-n2nnnc2SCC(=O)N2CCCCC2)cc1	none (no result: KCNQ2 pot)
CCOc1ccc(CNC(=O)c2ccc3c(c2)N(CC)CCS3)cc1	none (no result: KCNQ2 pot)
COc1ccc(Cc2nnc(NC(=O)c3cccc(F)c3)s2)cc1OC	none
C=CCN(CC=C)S(=O)(=O)c1ccc(NC(=S)NC(=O)C2CC2)cc1	none (no result: KCNQ2 pot)
CCCC(=O)Nc1ccc(Cc2ccc(NC(=O)CCC)c(C(=O)O)c2)cc1C(=O)O	none (no result: KCNQ2 pot)
CC1(C)C2C/C(=N\O)C(C)(/[N+]([O-])=C/c3cccc([N+](=O)[O-])c3)CC21 (stereo not given)	none (no result: KCNQ2 pot)
COc1ccc(NC(=O)C2CCCO2)c(OC)c1 (stereo not given)	none (no result: KCNQ2 pot)
O=C(NC(=S)N1CCN(C/C=C/c2ccccc2)CC1)c1ccc(Cl)nc1	none
COc1ccccc1N1CCN(/N=C/c2cccc(Cl)c2)CC1	KCNQ2 inh -7.03 | KCNQ2 inh conf -29.5% | KCNQ1 spec inactive | CHO parental ctr inactive | KCNQ2 patch conf active
Cc1ccc(-n2c(-c3ccc(Br)cc3)c[n+]3c2CCc2ccc4cccnc4c2-3)cc1	KCNQ2 inh -12 | KCNQ2 inh conf -45% | KCNQ1 spec -36% | CHO parental ctr -30%
COc1ccc(CCNC(=O)CCCN2C(=O)C(c3ccccc3)Oc3cccnc32)cc1OC (stereo not given)	none (no result: KCNQ2 pot)
O=C(NN1C(=O)/C(=C/c2ccc(O)c(O)c2)SC1=S)c1ccccc1	none (no result: KCNQ2 pot)
Cc1ccc(NC(=O)C2CCCC2)c(Br)c1	none
CC(=O)c1ccc(N2CCN(C(=S)NCCCN(C)C)CC2)cc1	none (no result: KCNQ2 pot)
COc1ccccc1N1CCN(/N=C/c2cc(Br)ccc2F)CC1	KCNQ2 inh -10.5 | KCNQ2 inh conf -17.5% | KCNQ1 spec inactive | CHO parental ctr inactive | KCNQ2 patch conf inactive
Cc1ccc(C(=O)N2CCC3(CC2)NCCc2[nH]cnc23)cc1C	none
CCN(CC)CC(=O)Nc1sc(C)c(C)c1C(=O)c1ccc(C)cc1	KCNQ2 inh -6.6 | KCNQ2 inh conf inactive | KCNQ1 spec inactive | CHO parental ctr inactive
CSCCC(NC(=O)c1ccc(Cl)cc1Cl)C(=O)NCc1ccccn1 (stereo not given)	none (no result: KCNQ2 pot)
O=C(Nc1cc(C(F)(F)F)ccc1N1CCCCC1)c1cccc([N+](=O)[O-])c1	none
Cc1nn(C)c(C)c1NC(=S)Nc1ccc(S(=O)(=O)Nc2ncccn2)cc1	none (no result: KCNQ2 pot)
N#Cc1ccccc1CSc1nc2ccsc2c(=O)n1Cc1ccccn1	none (no result: KCNQ2 pot)
CN(C)c1ccc(CNS(=O)(=O)c2ccc3c(c2)NC(=O)CS3)cc1	none (no result: KCNQ2 pot)
O=C(CNS(=O)(=O)c1ccc(Cl)cc1)OCC(=O)N1CCCc2ccccc21	none (no result: KCNQ2 pot)
COc1ccccc1/C=N/NC(=O)CC(=O)NCCc1ccccc1	none (no result: KCNQ2 pot)
CCN(CC)CCOC(=O)c1ccc(NC(=O)CNC(=O)C2CCCCC2)cc1	none (no result: KCNQ2 pot)
Cc1cc(C)c(NC(=O)/C(=C/c2ccccc2)c2ccccc2)c(C)c1	KCNQ2 inh -7.5 | KCNQ2 inh conf inactive | KCNQ1 spec inactive | CHO parental ctr inactive
O=S(=O)(Nc1cccc(-c2nc3cccnc3s2)c1)c1ccc2c(c1)CCCC2	none (no result: KCNQ2 pot)
COc1cc(CNC(=O)c2cccc(COc3ccc(Cl)cc3)c2)cc(OC)c1	KCNQ2 inh -5.93
COC(=O)CCC(=O)N1CN2CN(C(=O)CCC(=O)OC)CC([N+](=O)[O-])(C2)C1	none
CC1CN(C(=O)c2ccc(COc3ccc4ccccc4c3)o2)CC(C)O1 (stereo not given)	KCNQ2 inh -10.2 | KCNQ2 inh conf inactive | KCNQ1 spec inactive | CHO parental ctr inactive
CCc1nc2ccccc2c(C(=O)Nc2cc(C)ccc2C)c1C	KCNQ2 inh -7.5 | KCNQ2 inh conf inactive | KCNQ1 spec inactive | CHO parental ctr inactive
O=C(NC1CCN(C(=O)NCc2ccccc2)CC1)c1ccccc1	none (no result: KCNQ2 pot)
Cc1ccc(OCC(=O)NNC(=O)Cc2ccc(S(=O)(=O)N3CCOCC3)s2)cc1	none
CCn1ncc(/C=N/NC(=O)c2ccc3c(c2)OCO3)c1C	none (no result: KCNQ2 pot)
COC(=O)C(Cc1ccc(O)cc1)NC(=O)C(C)NC(=O)c1ccc(C(C)(C)C)cc1 (stereo not given)	none
COc1ccc(N2C(C(C)=O)=NN(c3ccccc3)C2c2cccs2)cc1 (stereo not given)	KCNQ2 inh -7.2 | KCNQ2 inh conf -32% | KCNQ1 spec -37% | CHO parental ctr -25% | KCNQ2 patch conf inactive
C/C(=C\c1ccccc1)C(=O)NCCCn1ccnc1	none (no result: KCNQ2 pot)
CCCCNC(=O)c1ccccc1NC(=O)CCC	none
CCn1c(CSc2n[nH]c(N)n2)nc2cc(C(=O)O)ccc21	none (no result: KCNQ2 pot)
Cc1cc(C)c(C(=O)COC(=O)C2CCN(c3ccc(C(F)(F)F)cn3)CC2)cc1C	KCNQ2 inh -10 | KCNQ2 inh conf inactive | KCNQ1 spec inactive | CHO parental ctr inactive
O=C1c2ccccc2C(=O)C12OC(c1ccccc1)C1(C(=O)c3ccccc3C1=O)C2c1cccc([N+](=O)[O-])c1 (stereo not given)	none (no result: KCNQ2 pot)
Cc1c(C)n(C(=O)CSc2nc3ccccc3[nH]2)c2ccccc12	KCNQ2 inh -10.7 | KCNQ2 inh conf -30.0% | KCNQ1 spec inactive | CHO parental ctr inactive | KCNQ2 patch conf inactive
CC(OC(=O)C1CCCC1)C(=O)Nc1ccc(S(N)(=O)=O)cc1 (stereo not given)	none (no result: KCNQ2 pot)
